Measurements published in the supplement of paper PMC3334620.
Whole data set: some 33,000 sequences, median “E-score (-0.5 to 0.5)” near -0.021, cut for the highest 2% near 0.32. The sample holds the highest values, similar sequences and a random draw of the others, so the mix is not that of the screen.

Target: T1, Zap1 (UniProt P47043)
T1 sequence: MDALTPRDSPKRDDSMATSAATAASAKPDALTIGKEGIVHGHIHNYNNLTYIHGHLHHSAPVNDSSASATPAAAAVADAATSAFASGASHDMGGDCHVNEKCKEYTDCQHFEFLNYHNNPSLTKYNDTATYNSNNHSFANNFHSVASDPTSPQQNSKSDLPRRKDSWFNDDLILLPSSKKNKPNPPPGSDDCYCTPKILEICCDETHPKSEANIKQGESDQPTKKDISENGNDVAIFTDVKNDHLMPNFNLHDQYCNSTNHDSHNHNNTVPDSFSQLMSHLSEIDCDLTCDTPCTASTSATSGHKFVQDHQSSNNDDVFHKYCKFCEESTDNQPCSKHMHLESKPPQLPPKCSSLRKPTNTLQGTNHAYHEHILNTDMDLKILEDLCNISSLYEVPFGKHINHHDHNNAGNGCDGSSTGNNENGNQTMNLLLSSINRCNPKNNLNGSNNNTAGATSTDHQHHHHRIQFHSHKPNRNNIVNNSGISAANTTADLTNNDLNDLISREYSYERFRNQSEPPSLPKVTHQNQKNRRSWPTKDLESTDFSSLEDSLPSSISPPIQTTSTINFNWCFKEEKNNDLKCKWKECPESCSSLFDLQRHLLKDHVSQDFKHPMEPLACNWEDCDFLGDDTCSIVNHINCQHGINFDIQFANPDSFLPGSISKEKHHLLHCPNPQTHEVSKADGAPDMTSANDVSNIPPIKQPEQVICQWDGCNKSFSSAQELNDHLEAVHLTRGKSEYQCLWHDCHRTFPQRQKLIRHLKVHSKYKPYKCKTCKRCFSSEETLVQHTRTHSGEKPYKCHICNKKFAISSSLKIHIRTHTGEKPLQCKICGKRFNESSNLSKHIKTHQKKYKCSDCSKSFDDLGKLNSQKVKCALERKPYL
Test: PBM E-score (8-mer binding enrichment) (E-score (-0.5 to 0.5)); higher = stronger / more preferred TF binding
Details: protein concentration: 200 nM; construct: GST-full length
In short: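 Masliner-normalised scans of fluorescent anti-GST signal were the basis for scoring. That signal came from GST-tagged yeast transcription factors applied at about 100-200 nM to double-stranded universal all-10-mer Agilent arrays on fresh or once-stripped slides. Each ungapped eight-base word, pooled with its reverse complement, received an E-score from the Universal PBM Analysis Suite.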

Sequence | PBM E-score
TAGCTCGA | 0.0239
TCCCCTAA | 0.0699
ATTTGTCC | -0.0674
CCGGTGTC | 0.0219
GGAGTTAA | 0.029
CAGCTCAA | -0.0501
ATGGTAAT | 0.239
CGATCTGA | -0.0395
AAGGGTGA | 0.293
AATGTTAA | -0.132
AAGGTAGT | 0.373
TGGTTAAA | 0.379
TGGTACCA | 0.357
AGTGACAC | -0.119
CCCTAAGC | -0.159
TACCCCCA | 0.054
AGGGTCAG | 0.24
GGTGATGA | 0.338
CATAACCG | 0.395
GGTTGCGA | 0.335
ACCCTTAG | 0.432
ACCGATAC | 0.0986

Sequence | PBM E-score
ACATTTGC | -0.00108
CTATATAA | 0.24
ATCCTGAG | -0.0542
GGAGTTAC | 0.137
AGAGGTCA | 0.41
ATACCCTC | 0.323
AGGAAACC | 0.272
GGAGCGAC | -0.122
AACCCTTA | 0.457
AAAGGTCC | 0.245
ACAACCCT | 0.443
AACAGATG | -0.00675
CGTGACCA | 0.35
TCGACTCA | -0.0722
CGGGTAAG | -0.078
AATAACGT | 0.0381
ACCCCTTA | 0.344
ATACCCCA | 0.383
GAGATCCA | -0.0613
ACTCTTGC | 0.0703
GTCGCGAA | -0.0334
GCATTAGC | -0.151

Sequence | PBM E-score
GCATAACA | 0.0518
GCGGGGTA | 0.293
CTAGGTCA | 0.117
AACCCCGA | 0.266
AACTAACA | 0.153
GCTGGTCA | 0.0223
GGGTAACC | 0.46
CCCAAAGG | 0.23
CGAAGCAG | -0.165
AGGCTAAC | -0.0255
GTGCTGTA | -0.06
ACTATCGC | -0.0428
GCCTTTAA | 0.0959
GGCAACCA | 0.116
TAACCAAA | 0.386
AACTGTCT | -0.105
GAGTACAC | -0.0741
AACCCGCA | 0.314
TAGAGTCA | -0.166
AGCGACCG | -0.13
GTGAGTGA | -0.147
AATCACAC | 0.0533

Sequence | PBM E-score
CATAGTGC | -0.16
AATAACGA | -0.036
CGATAGAG | -0.236
CAGGTAAA | 0.133
ATAGTTGG | -0.0799
AGAAACTA | -0.0549
CCGCCCGG | 0.0274
GGGTACCA | 0.4
CTCTACGA | -0.0991
CGTTATTA | 0.114
ATTGTGGC | 0.0557
ACTAACCA | 0.282
AGTTAGTA | -0.00813
ACCCCGGC | 0.119
AGGTGGTC | 0.142
GAGGTACA | 0.155
CCCCACCA | 0.119
CTAATGCA | 0.132
CGGGGGTC | -0.0576
AGCGTAAC | 0.199
ACCATTTC | 0.126
